hgDAF-12 ag: agonists of H. glycines DAF-12 nuclear receptor | 370,000 tested, 1.8% active | HEK293 GAL4-hgDAF12 UAS-luciferase reporter, agonist luminescence; normalized to butyrate control | activation, % at 6.8 µM;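 active means activation above a cutoff set at the mean of all screened compounds plus 3 SD, cut at about 10% in these data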;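 further: 0% = DMSO wells and 100% = sodium butyrate wells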
DAX1 inh-1: NR0B1 (DAX1) inhibition | P51843 | HEK293 Gal4-DAX1 luciferase reporter, luminescence | inhibition, % at 6.75 µM | 340,000 tested, 0.99% active | AID 504766;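 active means inhibition above the mean over all tested compounds plus 3 SD, cut at about 4.2% in these data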;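 further: 0% = DAX1-transfected cells with DMSO and 100% = empty-vector control cells with DMSO; inhibition shows as a rise in luminescence from relieved DAX1 repression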
DAX1 inh-2: inhibitors of DAX1 repression of SF-1 activated StAR promoter. HEK293T StAR-luciferase reporter, SF-1/DAX-1 repression relief. inhibition, % at 6.8 µM. 370,000 tested, 1.1% active. AID 652010;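 active means inhibition above the mean over all tested compounds plus 3 SD, cut at about 3.6% in these data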;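 further: 0% = DAX-1 cells with DMSO and 100% = cells lacking DAX-1 with DMSO; higher inhibition means more luminescence from relief of DAX-1 repression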
hcDAF12 agonist: activators of H. contortus DAF-12 nuclear receptor; HEK293 hcDAF-12 lit1-tk-luc reporter, luminescence; 0% DMSO, 100% Δ7-dafachronic acid; activation, % at 6.8 µM; 370,000 tested, 1.4% active; AID 652067;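 active means activation above the mean of all tested compounds plus 3 SD, cut at about 5.5% in these data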;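 further: 100% = response to 3 µM Δ7-dafachronic acid high control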
ssDAF12 agonist: activates DAF-12 receptor from parasite S. stercoralis; HEK293 ssDAF-12/GRIP1 lit1-tk-luc reporter, luminescence; % of 3 µM dafachronic acid response; activation, % at 6.8 µM; 370,000 tested, 1% active;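 active means activation above the mean over all tested compounds plus 3 SD, cut at about 0.9% in these data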;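 further: 0% = DMSO-only wells and 100% = 3 µM delta7-dafachronic acid wells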
DAX1 conf: confirmation of human DAX1 (NR0B1) inhibitors; inhibition, % at 6.8 µM; 2,400 tested, 87% active; HEK293T StAR-promoter luciferase reporter, SF-1/DAX-1 repression; shares compounds with DAX1 inh-2;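 active means inhibition above the average of every tested compound plus 3 SD, cut at about 3.8% in these data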;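 further: 0% = DAX-1 cells with DMSO and 100% = no DAX-1 control cells with DMSO; active compounds raise luminescence by relieving repression of the StAR reporter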
Target sequence (P51843 whole entry, looked up): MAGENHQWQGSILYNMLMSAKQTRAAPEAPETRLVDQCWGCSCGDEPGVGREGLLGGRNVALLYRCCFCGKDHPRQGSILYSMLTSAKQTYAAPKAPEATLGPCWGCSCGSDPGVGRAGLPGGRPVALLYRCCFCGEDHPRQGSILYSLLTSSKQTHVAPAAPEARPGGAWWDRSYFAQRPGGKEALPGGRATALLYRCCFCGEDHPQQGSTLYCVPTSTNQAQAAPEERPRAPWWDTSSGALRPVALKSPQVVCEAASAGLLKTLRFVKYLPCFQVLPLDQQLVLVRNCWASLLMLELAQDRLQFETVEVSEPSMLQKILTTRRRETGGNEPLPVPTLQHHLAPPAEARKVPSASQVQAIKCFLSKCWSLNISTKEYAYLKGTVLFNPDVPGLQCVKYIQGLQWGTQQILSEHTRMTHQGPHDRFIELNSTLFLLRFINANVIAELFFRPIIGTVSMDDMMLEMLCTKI
SF1 AF2mut Luc: nonselective inhibitor or artifact in SF-1 mutant DAX1 counter-screen | shares compounds with DAX1 inh-2 | HEK293 StAR-luciferase, SF-1 AF2 mutant, luminescence | inhibition, % at 6.8 µM | 2,400 tested, 78% active | AID 652136;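 active means inhibition above the mean of all tested compounds plus 3 SD, cut at about 3% in these data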;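 further: 0% = DAX-1 transfected cells with DMSO and 100% = cells without DAX-1 with DMSO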
LXR ag: activates human LXR-beta, counter-screen for hcDAF-12 agonists | shares compounds with hcDAF12 agonist | HEK293 Gal4-LXR tk-luc reporter, luminescence, 24 h; normalized: DMSO 0%, positive control 100% | activation, % at 6.8 µM | 3,400 tested, under 10 active | AID 743027;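 active means mean percent activation of the reporter above a cutoff set as the average over tested compounds plus their standard deviation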
hcDAF12 conf: confirmation of H. contortus DAF-12 agonists | shares compounds with hcDAF12 agonist | HEK293 hcDAF-12 lit1-tk-luc reporter, luminescence; % of Δ7-dafachronic acid response | activation, % at 6.8 µM | 3,400 tested, 61% active;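 active means mean activation across triplicate tests above the threshold derived from the earlier primary screen, cut at about 5.5% in these data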;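 further: 0% = DMSO only wells and 100% = 3 µM Δ7-dafachronic acid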
hgDAF12 conf: confirmation of H. glycines DAF-12 agonists; shares compounds with hgDAF-12 ag; HEK293 GAL4-hgDAF12 luciferase reporter, agonist mode; percent of butyrate response; activation, % at 6.8 µM; 3,300 tested, 80% active;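 active means mean activation over triplicate wells above the hit cutoff derived from the earlier primary screen, cut at about 11% in these data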;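 further: 0% = DMSO low control and 100% = 2 mM sodium butyrate high control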
LXR ag 2: counter-screen for DAF-12 agonists: agonists of human LXR-beta. AID 743051. activation, % at 6.8 µM. shares compounds with hgDAF-12 ag. 3,300 tested, under 10 active. HEK293 Gal4-LXR luciferase reporter, 24 h;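 active means mean activation of the triplicate above a set limit carried over from the primary screen, none filed active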
Numbers without * were called inactive; / = no result given. An excerpt weighted towards active compounds, which were near 4.1% of everything screened.

SMILES	hgDAF-12 ag	DAX1 inh-1	DAX1 inh-2	hcDAF12 agonist	ssDAF12 agonist	DAX1 conf	SF1 AF2mut Luc	hgDAF12 conf	LXR ag 2	others
O=C(Nc1nc(-c2ccc(Cl)s2)cs1)c1cccs1	10	-1	0	2	-1	/	/	/	/
COc1ccc(S[C@]2(C(=O)N3CCOCC3)CC(=O)N(c3ccsc3)[C@@H]2c2ccc(OC)cc2)cc1	0	/	-1	-1	-1	/	/	/	/
Cc1ccc(C(=O)c2c3ccc(C(F)(F)F)cc3[n+]([O-])n2CCCC(N)=O)cc1	0	1	0	3	-1	/	/	/	/
NC(=O)c1ccc(OCc2ccccc2)nc1	15*	3	5.0*	4	0	5.8*	3.3*	11*	0
CCc1nc2ccc(C(=O)NCCCN3CCCC3=O)cn2c1N(CC)C(=O)NCCc1ccccc1	-4	/	0	-1	0	/	/	/	/
Cc1cc(C(=O)CN2C(=O)NC3(CCCCC3C)C2=O)c(C)n1Cc1cccs1 (configuration not stated)	15*	1	5.0*	4	0	9.6*	5.5*	10*	1
COc1ccc(C)cc1S(=O)(=O)N(CC(=O)O)c1ccc(C)cc1	2	0	0	-1	-1	/	/	/	/
O=C(O)c1ccc(N/N=C/c2cc3ccccc3nc2Cl)cc1	17*	4.3*	5.4*	5.6*	0	14*	5.7*	12*	0
COc1ccc(C(=O)c2c3ccccc3[n+]([O-])n2CCC(N)=O)cc1	2	1	0	0	-1	/	/	/	/
O=[N+]([O-])c1ccccc1OCCCn1cnc2ccccc21	17*	2	5.5*	0	-1	7.2*	4.3*	16*	1
O=S(=O)(c1ccccc1Br)N(Cc1cn(CC2CCCCC2)nn1)C1CC1	5	/	-1	2	-1	/	/	/	/
COc1cccc(NC(=O)c2ccc3c(c2)N(C)CCS3)c1	16*	1	8.7*	6.2*	1	10*	9.3*	18*	1
Nc1nc(-c2ccc3ccccc3c2)cs1	18*	1	12*	6.4*	0	9.9*	7.5*	15*	1
CCOc1ccc(/C=C\C(C)=N\O)cc1	14*	2	4.9*	2	0	8.2*	6.9*	13*	1
CCn1cc(/C=N/O)c(C)n1	4	1	-1	0	-1	/	/	/	/
COC[C@H]1CCCN1c1cccc2c1S(=O)(=O)N(C1CC1)CC[C@@H](C)O2	7	/	0	-3	-1	/	/	/	/
O=C(CSc1ccsc1[N+](=O)[O-])NCCc1ccc(Cl)cc1	-3	1	0	0	0	/	/	/	/
O=C(Nc1cccc(-c2nc3ccccc3s2)c1)c1cc(-n2cnnc2)ccc1Cl	/	-1	/	/	/	/	/	/	/
O=c1c2c(nc3cc(-c4cccc(Cl)c4)[nH]n13)CCC2	15*	2	5.5*	5	1	16*	6.7*	14*	1
O=C(NC1=NC2(C=C3CCCCC3n3c(=O)n(-c4ccccc4)c(=O)n32)CN1CC1CC1)c1ccccc1 (configuration not stated)	-1	/	0	-3	-2	/	/	/	/
Cc1ccc(C(=O)Nc2ccc3nccnc3c2)cc1	13*	-2	5.3*	9.0*	1	17*	8.3*	16*	1	LXR ag=2;hcDAF12 conf=7.7*

Screens deposited in PubChem BioAssay by The Scripps Research Institute Molecular Screening Center.
